According to PubChem BioAssay:
For some of these results: Entries with a potency or affinity are not part of this list. The list shows a part of the results. Activity calls are given as the source filed them.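 Rule for the calls, unless noted: active = dose-response curve with midpoint inside the tested range, moderate steepness, significant amplitude and little compound fluorescence or bead-attachment interference; inactive = the rest.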

Columns and labels:
[1] = RPL19A-GFP modulators, yeast TOR pathway, confirmation, cell-based, S. cerevisiae, flow cytometry, cherry picks, mother/daughter gates (AID 2270;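 active = GFP response below 50% of the DMSO control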); conditions: S. cerevisiae RPL19A-GFP strain, 3 h, at 10 µM, stronger effect = lower value, 100 = same GFP as DMSO wells
[2] = LAP4-GFP expression modulators in yeast, confirmation, cell-based, cherry picks, flow cytometry, mother/daughter gates (AID 2271;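 active = GFP response above 150% of the DMSO control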;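 note: ratio of sample to DMSO plate mean so 100% equals DMSO level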); conditions: S. cerevisiae LAP4-GFP strain, 3 h, at 10 µM, stronger effect = higher value
[3] = modulators of MEP2-GFP levels in yeast, confirmation, S. cerevisiae, flow cytometry GFP, cherry picks (AID 2272;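 active = GFP response above 150% of the DMSO control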;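 note: ratio of well signal to plate DMSO mean so 100% equals DMSO level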); conditions: S. cerevisiae MEP2-GFP strain, 3 h, at 10 µM, stronger effect = higher value
[4] = AGP1-GFP expression modulators, hit retest, confirmation, cell-based, flow cytometry, S. cerevisiae, cherry picks (AID 2273;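 active = GFP response above 150% of the DMSO level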;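 note: median GFP channel fluorescence over the whole cell population gate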); conditions: S. cerevisiae AGP1-GFP strain, 3 h, at 10 µM
[5] = modulators of CIT2-GFP expression in yeast, confirmation, S. cerevisiae, GFP fusion, cherry picks, mother/daughter gates (AID 2274;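 active = GFP response above 150% of the DMSO level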); conditions: S. cerevisiae CIT2-GFP strain, flow cytometry, 3 h, at 10 µM, stronger effect = higher value
[6] = target: Cell division control protein 42 homolog (Homo sapiens) (UniProt P60953); test: activated mutant Cdc42 GTP-binding inhibitors, dose response, biochemical, multiplex bead flow cytometry, Bodipy-FL-GTP (AID 1333;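 active = fitted half-maximal concentration within the tested dose range, moderate curve steepness, a statistically real signal drop, and little compound fluorescence or tag-binding interference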); conditions: bead-based flow cytometry; series mostly up to 100 µM
[7] = target: Cell division control protein 42 homolog (Homo sapiens) (UniProt P60953); test: wildtype Cdc42 GTP-binding inhibitors, dose response, biochemical, multiplex bead flow cytometry, Bodipy-FL-GTP (AID 1334;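 active = fitted half-maximal concentration within the tested range, moderate curve steepness, significant signal drop, and little compound fluorescence or bead-linkage interference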); conditions: bead-based flow cytometry, Bodipy-FL-GTP binding to GST-Cdc42; at 100 µM (top of the series)
[8] = tested on: Ras-related protein Rab-7a (dog), GTP binding; test: Rab7 GTP binding inhibitors, potency, dose response, biochemical, wildtype, multiplex bead flow cytometry (AID 1336; call rule not given here); conditions: bead-based flow cytometry, fluorescent GTP binding to Rab7; series mostly up to 100 µM
[9] = target: Ras-related C3 botulinum toxin substrate 1 (Homo sapiens) (UniProt P63000); test: wildtype Rac1 GTP binding inhibitors, dose response, biochemical, multiplex bead flow cytometry (AID 1340;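 active = dose curve with midpoint inside tested range, moderate steepness, plateau gap beyond fit error, low compound glow and bead-link interference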); conditions: GST-Rac1 beads, Bodipy-FL-GTP binding; at 100 µM (top of the series)
[10] = target: GTPase HRas (Homo sapiens) (UniProt P01112); test: activated Ras mutant GTP binding inhibitors, dose response, biochemical, multiplex bead flow cytometry (AID 1341); conditions: bead-based flow cytometry, Bodipy-FL-GTP binding; series mostly up to 100 µM;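 note: GST-tagged constitutively activated Ras mutant immobilized on beads and multiplexed with other GTPases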
[11] = target: Regulator of G-protein signaling 16 (Homo sapiens) (UniProt O15492); test: modulators of RGS–Galpha-o binding, primary screen, biochemical, multiplexed beads, flow cytometry, RGS4/7/8/16/19 (AID 1504; call rule not given here;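 note: fluorescently labeled Galpha-o bound to GDP with aluminium fluoride binding biotinylated RGS beads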); conditions: multiplexed bead flow cytometry, measured here: RGS16 interaction, at 10 µM
[12] = target: Regulator of G-protein signaling 4 (Homo sapiens) + Guanine nucleotide-binding protein G(o) subunit alpha (Homo sapiens) (UniProt P49798+P09471); test: as above; conditions: multiplexed bead flow cytometry, at 10 µM
[13] = target: Regulator of G-protein signaling 7 (Homo sapiens) (UniProt P49802); test: as above; conditions: multiplexed bead flow cytometry, measured here: RGS7 interaction, at 10 µM
[14] = target: Regulator of G-protein signaling 8 (Homo sapiens) (UniProt P57771); test: as above; conditions: multiplexed bead flow cytometry, measured here: RGS8 interaction, at 10 µM
[15] = disruption of biotin probe capture by avidin, counter-screen for RGS protein interaction modulators, biochemical, flow cytometry, bead-based (AID 1783;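 active = inhibition above 50%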;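 note: median green fluorescence of gated singlet beads compared with DMSO control wells; 0% = DMSO wells and 100% = complete loss of bead fluorescence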); conditions: streptavidin beads, fluorescein-biotin binding, at 10 µM, stronger effect = higher value
[16] = target: Guanine nucleotide-binding protein G(o) subunit alpha (Homo sapiens) (UniProt P09471); test: RGS8-Galphao binding modulators, confirmation, biochemical, multiplexed bead flow cytometry, single concentration (AID 1836; in the data active = binding response below about 72% or above about 130%; inactive = in between;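 note: Galphao activated as GDP AlF4 complex before binding bead RGS8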); conditions: bead-based flow cytometry RGS8-Galphao binding, fluorescence; at 10 µM; actives lie on both sides
[17] = target: Guanine nucleotide-binding protein G(o) subunit alpha (Homo sapiens) (UniProt P09471); test: RGS7-Galphao binding modulators, confirmation, biochemical, multiplexed bead flow cytometry, single concentration (AID 1837; in the data active = response below about 75% or above about 130%; inactive = in between;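 note: fluorescent Galphao activated with GDP and aluminum fluoride binding bead-coupled RGS7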); conditions: bead-based flow cytometry RGS7-Galphao binding; at 10 µM; actives lie on both sides
[18] = target: Regulator of G-protein signaling 16 (Homo sapiens) + Guanine nucleotide-binding protein G(o) subunit alpha (Homo sapiens) (UniProt O15492+P09471); test: modulators of RGS16-Galphao protein binding, confirmation, biochemical, single concentration, multiplexed bead flow cytometry (AID 1838; in the data active = response below about 74% or above about 130%; inactive = in between;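 note: Galphao activated as the GDP aluminium fluoride complex binding bead-coupled RGS16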); conditions: bead-based flow cytometry, at 10 µM, actives lie on both sides
[19] = target: Guanine nucleotide-binding protein G(o) subunit alpha (Homo sapiens) (UniProt P09471); test: modulators of RGS4-Galphao protein binding, confirmation, biochemical, single concentration, multiplexed bead flow cytometry (AID 1840; in the data active = binding response below about 74% or above about 130%; inactive = in between); conditions: at 10 µM, actives lie on both sides
[20] = target: Guanine nucleotide-binding protein G(o) subunit alpha (Homo sapiens) + Regulator of G-protein signaling 19 (Homo sapiens) (UniProt P09471+P49795); test: regulators of RGS19-Galphao binding, confirmation, biochemical, single point, multiplexed bead flow cytometry (AID 1841; in the data active = response below about 50% or above about 160%; inactive = in between;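 note: 100% = no compound control and 0% = blank background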); conditions: bead-based flow cytometry RGS19-Galphao binding; at 10 µM; actives lie on both sides
[21] = measured here: daughter cell gate
[22] = measured here: mother cell gate
[23] = measured here: daughter cell gate response
[24] = measured here: mother cell gate response

Chain of Guanine nucleotide-binding protein G(o) subunit alpha (Homo sapiens) (P09471 whole entry, looked up): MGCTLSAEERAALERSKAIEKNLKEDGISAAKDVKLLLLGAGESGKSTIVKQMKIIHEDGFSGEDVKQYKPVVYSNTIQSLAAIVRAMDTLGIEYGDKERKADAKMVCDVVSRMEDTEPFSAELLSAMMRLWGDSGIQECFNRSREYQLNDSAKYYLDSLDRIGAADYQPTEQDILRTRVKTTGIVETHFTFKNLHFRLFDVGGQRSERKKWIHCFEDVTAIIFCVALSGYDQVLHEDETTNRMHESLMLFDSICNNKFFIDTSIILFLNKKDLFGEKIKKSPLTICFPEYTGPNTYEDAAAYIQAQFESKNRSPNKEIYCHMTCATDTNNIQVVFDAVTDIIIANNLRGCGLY
Chain of Cell division control protein 42 homolog (Homo sapiens) (P60953 whole entry, looked up): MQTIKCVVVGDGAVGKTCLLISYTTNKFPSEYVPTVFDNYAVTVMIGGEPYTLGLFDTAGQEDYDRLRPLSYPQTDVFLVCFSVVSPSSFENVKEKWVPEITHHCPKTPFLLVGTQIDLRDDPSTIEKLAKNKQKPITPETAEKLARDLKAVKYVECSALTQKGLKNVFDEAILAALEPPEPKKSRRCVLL
Chain of Regulator of G-protein signaling 4 (Homo sapiens) + Guanine nucleotide-binding protein G(o) subunit alpha (Homo sapiens) (P09471 whole entry, looked up): as the sequence (P09471 whole entry, looked up) above
Chain of Regulator of G-protein signaling 4 (Homo sapiens) + Guanine nucleotide-binding protein G(o) subunit alpha (Homo sapiens) (P49798 whole entry, looked up): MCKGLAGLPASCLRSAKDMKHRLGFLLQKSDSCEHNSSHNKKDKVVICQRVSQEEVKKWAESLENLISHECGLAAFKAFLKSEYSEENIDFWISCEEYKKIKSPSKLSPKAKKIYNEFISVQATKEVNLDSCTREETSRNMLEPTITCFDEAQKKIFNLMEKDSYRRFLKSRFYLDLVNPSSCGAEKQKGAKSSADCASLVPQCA
Chain of Guanine nucleotide-binding protein G(o) subunit alpha (Homo sapiens) + Regulator of G-protein signaling 19 (Homo sapiens) (P09471 whole entry, looked up): as the sequence (P09471 whole entry, looked up) above
Chain of Guanine nucleotide-binding protein G(o) subunit alpha (Homo sapiens) + Regulator of G-protein signaling 19 (Homo sapiens) (P49795 whole entry, looked up): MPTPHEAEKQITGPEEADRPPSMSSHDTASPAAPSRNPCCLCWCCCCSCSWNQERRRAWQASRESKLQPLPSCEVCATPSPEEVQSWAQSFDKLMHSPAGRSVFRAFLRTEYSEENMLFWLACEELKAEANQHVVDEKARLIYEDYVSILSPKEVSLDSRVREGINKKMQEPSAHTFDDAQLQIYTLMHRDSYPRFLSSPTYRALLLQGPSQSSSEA
Chain of Regulator of G-protein signaling 16 (Homo sapiens) + Guanine nucleotide-binding protein G(o) subunit alpha (Homo sapiens) (O15492 whole entry, looked up): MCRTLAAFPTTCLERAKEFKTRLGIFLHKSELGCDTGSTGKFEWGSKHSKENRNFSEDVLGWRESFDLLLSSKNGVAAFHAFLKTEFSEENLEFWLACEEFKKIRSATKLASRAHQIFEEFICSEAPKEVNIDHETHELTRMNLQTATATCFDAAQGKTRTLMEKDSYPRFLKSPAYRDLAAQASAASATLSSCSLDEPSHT
Chain of Regulator of G-protein signaling 16 (Homo sapiens) + Guanine nucleotide-binding protein G(o) subunit alpha (Homo sapiens) (P09471 whole entry, looked up): as the sequence (P09471 whole entry, looked up) above

O=C1C(=O)c2ccccc2-c2ccccc21
GFP response vs DMSO [1]: 122% (inactive)
GFP response vs DMSO [1, 21]: 106%
GFP response vs DMSO [1, 22]: 116%
GFP response relative to DMSO [2]: 171% (active)
GFP response relative to DMSO [2, 23]: 143%
GFP response relative to DMSO [2, 24]: 169%
GFP response vs DMSO [3]: 117% (inactive)
GFP response, % of DMSO [4]: 126% (inactive)
GFP response, % of DMSO [5]: 88.7% (inactive)
GFP response, % of DMSO [5, 21]: 89.9%
GFP response, % of DMSO [5, 22]: 82.6%

CC1(C)CC(n2[nH]c(=O)c3c2NC(=O)CSC3c2ccccc2)CCO1 (centres undefined)
outcome [6]: inactive
fluorescence, percent of control (lower = inhibition) [7]: 35.5%
outcome [8]: inactive
GTP binding signal, raw median fluorescence (lower = inhibition) (MCF (arbitrary fluorescence units)) [9]: 266
outcome [10]: inactive

O=C(O)c1cn(Cc2ccc(Cl)cc2)c2ccccc12
outcome [6]: inactive
fluorescence, percent of control (lower = inhibition) [7]: 76.5%
outcome [8]: inactive
GTP binding signal, raw median fluorescence (lower = inhibition) (MCF (arbitrary fluorescence units)) [9]: 77.6
outcome [10]: inactive

O=c1[nH]c(=S)[nH]c(O)c1N=Nc1ccc(S(=O)(=O)N2CCc3ccccc32)cc1
outcome [6]: inactive
fluorescence, percent of control (lower = inhibition) [7]: 44.9%
outcome [8]: inactive
GTP binding signal, raw median fluorescence (lower = inhibition) (MCF (arbitrary fluorescence units)) [9]: 312
outcome [10]: inactive

CCCCN1C(=O)/C(=C\c2ccco2)C(=O)N(CCc2ccccc2)C1=O
outcome [6]: inactive
fluorescence, percent of control (lower = inhibition) [7]: 77.8%
outcome [8]: inactive
GTP binding signal, raw median fluorescence (lower = inhibition) (MCF (arbitrary fluorescence units)) [9]: 129
outcome [10]: inactive

C#C[C@]1(O)CC[C@H]2[C@@H]3CCC4=CC(=O)CC[C@]4(C)[C@H]3CC[C@@]21C
GFP response vs DMSO [1]: 97% (inactive)
GFP response vs DMSO [1, 21]: 95.9%
GFP response vs DMSO [1, 22]: 95.6%
GFP response relative to DMSO [2]: 103% (inactive)
GFP response relative to DMSO [2, 23]: 102%
GFP response relative to DMSO [2, 24]: 101%
GFP response vs DMSO [3]: 107% (inactive)
GFP response, % of DMSO [4]: 95.4% (inactive)
GFP response, % of DMSO [5]: 95.5% (inactive)
GFP response, % of DMSO [5, 21]: 97.2%
GFP response, % of DMSO [5, 22]: 92.6%

COCCCn1c(N)c(C(=O)Nc2sc3c(c2C(=O)OC)CCCC3)c2nc3ccccc3nc21
outcome [6]: inactive
fluorescence, percent of control (lower = inhibition) [7]: 85.2%
outcome [8]: inactive
GTP binding signal, raw median fluorescence (lower = inhibition) (MCF (arbitrary fluorescence units)) [9]: 139
outcome [10]: inactive

O=C(O)c1cn(Cc2ccccc2F)c2ccccc12
outcome [6]: inactive
fluorescence, percent of control (lower = inhibition) [7]: 93%
outcome [8]: inactive
GTP binding signal, raw median fluorescence (lower = inhibition) (MCF (arbitrary fluorescence units)) [9]: 68.4
outcome [10]: inactive

O=C(O)c1cn(Cc2ccccc2Cl)c2ccccc12
outcome [6]: inactive
fluorescence, percent of control (lower = inhibition) [7]: 64.9%
outcome [8]: inactive
GTP binding signal, raw median fluorescence (lower = inhibition) (MCF (arbitrary fluorescence units)) [9]: 34.1
outcome [10]: inactive

CN1C(=O)N(C)C(=O)C2(Cc3c(ccc4ccccc34)N(C)C2)C1=O
outcome [6]: inactive
fluorescence, percent of control (lower = inhibition) [7]: 34.8%
outcome [8]: inactive
GTP binding signal, raw median fluorescence (lower = inhibition) (MCF (arbitrary fluorescence units)) [9]: 230
outcome [10]: inactive

COc1ccc(-c2cc(=NCCCCCC(=O)O)c3cc(C)ccc3o2)cc1
outcome [6]: inactive
fluorescence, percent of control (lower = inhibition) [7]: 34.9%
outcome [8]: inactive
GTP binding signal, raw median fluorescence (lower = inhibition) (MCF (arbitrary fluorescence units)) [9]: 132
outcome [10]: inactive

CC(Oc1ccc(-c2ccccc2)cc1)C(=O)O (centres undefined)
outcome [6]: inactive
fluorescence, percent of control (lower = inhibition) [7]: 126%
outcome [8]: inactive
GTP binding signal, raw median fluorescence (lower = inhibition) (MCF (arbitrary fluorescence units)) [9]: 213
outcome [10]: inactive

Cc1nc2c(=O)n(C)c(=O)nc-2n(C)n1
outcome [8]: inactive
GTP binding signal, raw median fluorescence (lower = inhibition) (MCF (arbitrary fluorescence units)) [9]: 251
outcome [10]: inactive

O=C(O)c1cn(Cc2ccc(F)cc2)c2ccccc12
outcome [6]: inactive
fluorescence, percent of control (lower = inhibition) [7]: 106%
outcome [8]: inactive
GTP binding signal, raw median fluorescence (lower = inhibition) (MCF (arbitrary fluorescence units)) [9]: 91.8
outcome [10]: inactive

O=C1CN=C(c2ccccc2)c2cc(Br)ccc2N1Cc1cc(=O)n2ccccc2n1
outcome [6]: inactive
fluorescence, percent of control (lower = inhibition) [7]: 47.5%
GTP binding signal, raw median fluorescence (lower = inhibition) (MCF (arbitrary fluorescence units)) [9]: 216
outcome [10]: inactive

O=C(O)c1cn(Cc2ccc(Br)cc2)c2ccccc12
outcome [6]: inactive
fluorescence, percent of control (lower = inhibition) [7]: 91.7%
outcome [8]: inactive
GTP binding signal, raw median fluorescence (lower = inhibition) (MCF (arbitrary fluorescence units)) [9]: 74
outcome [10]: inactive

CCn1nc(/C=C/c2ccccc2)nc2c(=O)n(C)c(=O)nc1-2
outcome [8]: inactive
GTP binding signal, raw median fluorescence (lower = inhibition) (MCF (arbitrary fluorescence units)) [9]: 195
outcome [10]: inactive

Cc1cc(OCCCn2cc(C(=O)O)c3ccccc32)ccc1Cl
outcome [6]: inactive
fluorescence, percent of control (lower = inhibition) [7]: 58.1%
outcome [8]: inactive
GTP binding signal, raw median fluorescence (lower = inhibition) (MCF (arbitrary fluorescence units)) [9]: 28.5
outcome [10]: inactive

Cc1ccc(C)c(OCCCn2cc(C(=O)O)c3ccccc32)c1
outcome [6]: inactive
fluorescence, percent of control (lower = inhibition) [7]: 61.7%
outcome [8]: inactive
GTP binding signal, raw median fluorescence (lower = inhibition) (MCF (arbitrary fluorescence units)) [9]: 36.2
outcome [10]: inactive

Cc1sc(-n2c(C)cc(C=C3C(=O)NC(=O)NC3=O)c2C)c(C#N)c1C
outcome [6]: inactive
fluorescence, percent of control (lower = inhibition) [7]: 27.5%
GTP binding signal, raw median fluorescence (lower = inhibition) (MCF (arbitrary fluorescence units)) [9]: 199
outcome [10]: inactive

Cc1nn(Cc2ccccc2)c(Cl)c1C(=O)O
fluorescence, percent of control (lower = inhibition) [7]: 45.4%
GTP binding signal, raw median fluorescence (lower = inhibition) (MCF (arbitrary fluorescence units)) [9]: 270
outcome [10]: inactive

O=C1NC(=S)N(Cc2ccco2)C(=O)/C1=C\c1cccs1
outcome [6]: inactive
fluorescence, percent of control (lower = inhibition) [7]: 54.7%
outcome [8]: inactive
GTP binding signal, raw median fluorescence (lower = inhibition) (MCF (arbitrary fluorescence units)) [9]: 167
outcome [10]: inactive

CC(C)N(CC#CCC1(O)c2ccccc2-c2ccccc21)C(C)C
RGS16–Galpha-o binding response [11]: 180%
RGS4–Galpha-o binding response [12]: 106% (active)
RGS7–Galpha-o binding response [13]: 107%
RGS8–Galpha-o binding response [14]: 122%
inhibition [15]: 0.7% (inactive)
binding response (% of control) [16]: 98.5% (inactive)
response (percent of control binding) [17]: 99.5% (inactive)
response (% of control binding) [18]: 101% (inactive)
binding response (% of control) [19]: 99.5% (inactive)
response (percent of control binding) [20]: 110% (inactive)
